Experimental findings from publication PMC5700166 are described below.

What all share (test): protein-binding microarray (PBM); PBM: ~300 nM protein, 6 mM HEPES pH 7.8, 80 mM KCl, 0.5 mM EDTA, 0.5 mM EGTA, 6% glycerol, 35 ng/ul poly-dIdC, 1% milk, 1 h, room temperature; Ap Aiptasia and Nv Nematostella (sea anemones) / Co Capsaspora / Aq Amphimedon (sponge) / Dm Drosophila / Hu human; RHD is the Rel homology domain; high values mean tight binding
Holding throughout (settings): dsDNA, one strand shown

In assay [1] the target is T1, GST-Ap-NF-kB RHD (Exaiptasia pallida (Aiptasia), UniProt A0A913YAJ5 2-422).
T1 sequence: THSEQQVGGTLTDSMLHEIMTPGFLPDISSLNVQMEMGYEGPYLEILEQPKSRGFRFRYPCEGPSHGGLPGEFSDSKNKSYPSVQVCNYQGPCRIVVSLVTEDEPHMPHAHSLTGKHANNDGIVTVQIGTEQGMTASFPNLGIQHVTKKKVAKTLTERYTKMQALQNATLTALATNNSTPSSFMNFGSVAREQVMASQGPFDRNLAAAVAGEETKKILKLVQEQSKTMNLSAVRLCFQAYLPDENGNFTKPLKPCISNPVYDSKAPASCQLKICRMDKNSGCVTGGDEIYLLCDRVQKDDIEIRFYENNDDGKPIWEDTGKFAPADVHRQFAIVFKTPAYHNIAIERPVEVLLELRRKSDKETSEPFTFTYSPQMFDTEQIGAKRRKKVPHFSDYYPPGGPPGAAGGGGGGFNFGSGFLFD

The target of assay [2] is T2, GST-Nv-NF-kB (Cys allele) (Nematostella vectensis, UniProt E5G601 2-411).
T2 sequence: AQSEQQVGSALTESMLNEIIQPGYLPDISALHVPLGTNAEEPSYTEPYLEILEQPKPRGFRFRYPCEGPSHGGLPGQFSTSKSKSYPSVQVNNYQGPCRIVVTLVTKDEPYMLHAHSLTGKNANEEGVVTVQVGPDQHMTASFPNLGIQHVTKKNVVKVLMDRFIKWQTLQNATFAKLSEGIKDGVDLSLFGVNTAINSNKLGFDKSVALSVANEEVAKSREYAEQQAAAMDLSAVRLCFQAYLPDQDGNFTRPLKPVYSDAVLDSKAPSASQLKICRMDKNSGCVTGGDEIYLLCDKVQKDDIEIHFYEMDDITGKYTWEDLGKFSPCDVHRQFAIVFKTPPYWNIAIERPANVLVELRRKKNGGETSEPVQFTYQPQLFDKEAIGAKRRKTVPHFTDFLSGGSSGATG

For assay [3], the target named is T3, GST-Co-NF-kB (Capsaspora owczarzaki, UniProt F1ARL5 200-546).
T3 sequence: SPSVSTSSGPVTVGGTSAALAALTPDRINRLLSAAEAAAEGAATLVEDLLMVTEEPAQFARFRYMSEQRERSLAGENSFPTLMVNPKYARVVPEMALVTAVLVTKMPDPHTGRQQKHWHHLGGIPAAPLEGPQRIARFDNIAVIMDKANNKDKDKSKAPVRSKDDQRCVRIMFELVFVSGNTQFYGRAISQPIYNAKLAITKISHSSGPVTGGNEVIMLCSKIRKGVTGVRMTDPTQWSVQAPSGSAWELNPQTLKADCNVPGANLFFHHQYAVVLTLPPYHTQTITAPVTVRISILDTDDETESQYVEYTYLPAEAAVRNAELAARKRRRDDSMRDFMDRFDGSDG

Assay [4] deals with T4, GST-Dm-Relish (Drosophila melanogaster, UniProt Q94527 99-473).
T4 sequence: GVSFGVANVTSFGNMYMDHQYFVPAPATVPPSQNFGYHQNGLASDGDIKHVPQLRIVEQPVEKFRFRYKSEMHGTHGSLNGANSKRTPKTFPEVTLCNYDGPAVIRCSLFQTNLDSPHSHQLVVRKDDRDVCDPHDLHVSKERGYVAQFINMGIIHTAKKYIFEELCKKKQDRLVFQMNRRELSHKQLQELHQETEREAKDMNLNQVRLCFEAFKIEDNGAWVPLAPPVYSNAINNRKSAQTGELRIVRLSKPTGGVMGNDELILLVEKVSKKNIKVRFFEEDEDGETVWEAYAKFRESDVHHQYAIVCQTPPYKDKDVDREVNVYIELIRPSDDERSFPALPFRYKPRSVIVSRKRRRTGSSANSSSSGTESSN

The target of assay [5] is T5, GST-Aq-NF-kB (Amphimedon queenslandica, UniProt A9Y5G7 2-389).
T5 sequence: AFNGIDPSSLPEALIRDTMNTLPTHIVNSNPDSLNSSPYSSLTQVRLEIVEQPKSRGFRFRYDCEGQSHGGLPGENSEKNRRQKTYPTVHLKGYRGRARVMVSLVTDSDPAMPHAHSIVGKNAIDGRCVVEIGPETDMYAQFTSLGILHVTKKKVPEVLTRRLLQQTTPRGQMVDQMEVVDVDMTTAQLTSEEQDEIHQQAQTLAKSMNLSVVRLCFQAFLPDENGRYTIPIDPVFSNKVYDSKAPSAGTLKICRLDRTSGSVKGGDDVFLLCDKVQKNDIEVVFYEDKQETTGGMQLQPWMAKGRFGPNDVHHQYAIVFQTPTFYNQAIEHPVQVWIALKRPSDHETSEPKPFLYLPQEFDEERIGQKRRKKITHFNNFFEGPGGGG

Assay [6] concerns the target GST-Hu-p50 (Homo sapiens, UniProt P19838 7-356).

Chain of GST-Hu-p50 (P19838 7-356): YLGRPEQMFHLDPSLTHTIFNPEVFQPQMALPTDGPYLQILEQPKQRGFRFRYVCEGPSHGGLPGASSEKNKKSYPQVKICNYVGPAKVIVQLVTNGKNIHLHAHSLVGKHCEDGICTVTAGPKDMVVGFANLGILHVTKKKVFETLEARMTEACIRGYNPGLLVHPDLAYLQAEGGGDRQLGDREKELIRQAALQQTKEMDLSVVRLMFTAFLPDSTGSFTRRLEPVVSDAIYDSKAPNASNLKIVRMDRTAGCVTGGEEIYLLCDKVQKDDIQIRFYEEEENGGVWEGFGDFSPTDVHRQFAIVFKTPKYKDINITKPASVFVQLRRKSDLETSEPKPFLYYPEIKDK

With “CCGATTAACATCAGAAACCCCCATGATGTTAATCGGGTCTTGATTCGCTTGACGCTGCTG”, the binding signal in assay [1] came out at 7.61 z-score; in assay [2] it was 6.32 z-score; in assay [3], 2.76 z-score; in assay [4], 8.35 z-score; in assay [5] it was 5.97 z-score; in assay [6] it was 6.52 z-score.
Turning to “CCGATTAACATCAGGGGACTTCATGATGTTAATCGGGTCTTGATTCGCTTGACGCTGCTG”, the binding signal in assay [1] is 6.7 z-score; in assay [2], 5.76 z-score; in assay [3], 2.35 z-score; in assay [4], 6.09 z-score; in assay [5] it was 5.48 z-score; in assay [6] it was 5.72 z-score.
Regarding “CCGATTAACATCACTAATCCCCCTGATGTTAATCGGGTCTTGATTCGCTTGACGCTGCTG”, the binding signal in assay [1] came out at 6.44 z-score; in assay [2] it was 5.78 z-score; in assay [3], 5.81 z-score; in assay [4], 5.13 z-score; in assay [5], 4.99 z-score; in assay [6] it was 6.23 z-score.
Take “CCGATTAACATCAGAATACCCCCTGATGTTAATCGGGTCTTGATTCGCTTGACGCTGCTG”: the binding signal worked out at 7.89 z-score in assay [1]; 5.69 z-score in assay [2]; 4.84 z-score in assay [3]; 5.26 z-score in assay [4]; 5.57 z-score in assay [5]; 5.27 z-score in assay [6].
As to “CCGATTAACATCAAAGCACCCCCTGATGTTAATCGGGTCTTGATTCGCTTGACGCTGCTG”, the binding signal was found to be 4.9 z-score in assay [1]; 3.86 z-score in assay [2]; 3.63 z-score in assay [3]; 3.26 z-score in assay [4]; 4.36 z-score in assay [5]; 4.35 z-score in assay [6].
For the sequence “CCGATTAACATCAGGGGGAGTACTGATGTTAATCGGGTCTTGATTCGCTTGACGCTGCTG”, the binding signal in assay [1] is 6.52 z-score; in assay [2], 4.73 z-score; in assay [3] it was 5.82 z-score; in assay [4], 9.03 z-score; in assay [5], 6.58 z-score; in assay [6], 5.94 z-score.
Consider “CCGATTAACATCACGAAAACCCCTGATGTTAATCGGGTCTTGATTCGCTTGACGCTGCTG”, for which the binding signal turned out to be 6.45 z-score in assay [1]; 5.36 z-score in assay [2]; 2.45 z-score in assay [3]; 7.06 z-score in assay [4]; 5.3 z-score in assay [5]; 6.06 z-score in assay [6].
Turning to “CCGATTAACATCAGGGGGTTGCATGATGTTAATCGGGTCTTGATTCGCTTGACGCTGCTG”, the binding signal is 5.29 z-score in assay [1]; 3.67 z-score in assay [2]; 2.22 z-score in assay [3]; 4.83 z-score in assay [4]; 4.08 z-score in assay [5]; 5.29 z-score in assay [6].
In the case of “CCGATTAACATCAGGGGGTTAAATGATGTTAATCGGGTCTTGATTCGCTTGACGCTGCTG”, the binding signal in assay [1] was 4.33 z-score; in assay [2], 4.07 z-score; in assay [3] it was 3.62 z-score; in assay [4], 5.86 z-score; in assay [5], 4.49 z-score; in assay [6], 4.29 z-score.
“CCGATTAACATCAAAACACCCCTTGATGTTAATCGGGTCTTGATTCGCTTGACGCTGCTG”: the binding signal in assay [1] was 3.63 z-score; in assay [2], 2.54 z-score; in assay [3] it was 2 z-score; in assay [4], 4.19 z-score; in assay [5], 4.03 z-score; in assay [6], 4.32 z-score.
As to “CCGATTAACATCAGGGTAATTTATGATGTTAATCGGGTCTTGATTCGCTTGACGCTGCTG”, the binding signal was found to be 4.07 z-score in assay [1]; 6.3 z-score in assay [2]; 3.64 z-score in assay [3]; 3.68 z-score in assay [4]; 6.31 z-score in assay [5]; 4.9 z-score in assay [6].
Regarding “CCGATTAACATCAGGGGGAACACTGATGTTAATCGGGTCTTGATTCGCTTGACGCTGCTG”, the binding signal in assay [1] amounted to 6.57 z-score; in assay [2] it was 5.66 z-score; in assay [3] it was 8.64 z-score; in assay [4] it was 6.58 z-score; in assay [5] it was 5.54 z-score; in assay [6], 5.28 z-score.
For “CCGATTAACATCAAAAATTCACCTGATGTTAATCGGGTCTTGATTCGCTTGACGCTGCTG”, the binding signal in assay [1] stood at 1.56 z-score; in assay [2], 2.59 z-score; in assay [3], 1.24 z-score; in assay [4], 5.78 z-score; in assay [5] it was 2.74 z-score; in assay [6], 4 z-score.
Take “CCGATTAACATCAGGCATCCCCCTGATGTTAATCGGGTCTTGATTCGCTTGACGCTGCTG”: the binding signal came out at 6.28 z-score in assay [1]; 5.13 z-score in assay [2]; 3.74 z-score in assay [3]; 6.22 z-score in assay [4]; 6.35 z-score in assay [5]; 5.3 z-score in assay [6].
For the sequence “CCGATTAACATCAAACGTTCCCCTGATGTTAATCGGGTCTTGATTCGCTTGACGCTGCTG”, the binding signal in assay [1] is 5.26 z-score; in assay [2] it was 5.7 z-score; in assay [3], 6.66 z-score; in assay [4], 3.29 z-score; in assay [5], 4.66 z-score; in assay [6], 4.03 z-score.
Turning to “CCGATTAACATCAGGGGACGTTATGATGTTAATCGGGTCTTGATTCGCTTGACGCTGCTG”, the binding signal in assay [1] was 4.77 z-score; in assay [2], 5 z-score; in assay [3], 3.19 z-score; in assay [4] it was 2.7 z-score; in assay [5], 4.72 z-score; in assay [6], 4.56 z-score.
Turning to “CCGATTAACATCACAGAAACCCCTGATGTTAATCGGGTCTTGATTCGCTTGACGCTGCTG”, the binding signal in assay [1] is 5.66 z-score; in assay [2] it was 4.62 z-score; in assay [3] it was 1.21 z-score; in assay [4], 6.6 z-score; in assay [5], 4.61 z-score; in assay [6], 5.39 z-score.
Consider “CCGATTAACATCAGGGGGAGTTATGATGTTAATCGGGTCTTGATTCGCTTGACGCTGCTG”, for which the binding signal came to 6.7 z-score in assay [1]; 5.95 z-score in assay [2]; 7.05 z-score in assay [3]; 5.28 z-score in assay [4]; 6.18 z-score in assay [5]; 6.55 z-score in assay [6].
As to “CCGATTAACATCAAATAAGCCCCTGATGTTAATCGGGTCTTGATTCGCTTGACGCTGCTG”, the binding signal in assay [1] turned out to be 3.57 z-score; in assay [2] it was 5.54 z-score; in assay [3] it was 1.15 z-score; in assay [4] it was 4.29 z-score; in assay [5], 5.74 z-score; in assay [6], 4.31 z-score.
Turning to “CCGATTAACATCACGGGGTTTTCTGATGTTAATCGGGTCTTGATTCGCTTGACGCTGCTG”, the binding signal in assay [1] was 6.68 z-score; in assay [2], 6.13 z-score; in assay [3], 2.98 z-score; in assay [4] it was 8.05 z-score; in assay [5], 5.9 z-score; in assay [6], 5.61 z-score.
Consider “CCGATTAACATCAAGGAGTCCCCTGATGTTAATCGGGTCTTGATTCGCTTGACGCTGCTG”, for which the binding signal in assay [1] was 7.69 z-score; in assay [2], 5.61 z-score; in assay [3], 3.12 z-score; in assay [4] it was 8.59 z-score; in assay [5], 5.54 z-score; in assay [6], 5.86 z-score.
“CCGATTAACATCAGGGCTCCCCATGATGTTAATCGGGTCTTGATTCGCTTGACGCTGCTG”: the binding signal in assay [1] turned out to be 2.59 z-score; in assay [2], 1.32 z-score; in assay [3], 2.03 z-score; in assay [4], 3.88 z-score; in assay [5], 2.46 z-score; in assay [6], 1.51 z-score.
As to “CCGATTAACATCAACTATCCCCCTGATGTTAATCGGGTCTTGATTCGCTTGACGCTGCTG”, the binding signal in assay [1] stood at 5.83 z-score; in assay [2], 4.03 z-score; in assay [3] it was 6.08 z-score; in assay [4] it was 2.98 z-score; in assay [5], 4.04 z-score; in assay [6], 4.09 z-score.
As to “CCGATTAACATCAACAACCCCCCTGATGTTAATCGGGTCTTGATTCGCTTGACGCTGCTG”, the binding signal in assay [1] is 6.24 z-score; in assay [2] it was 4.31 z-score; in assay [3], 4.22 z-score; in assay [4] it was 6.01 z-score; in assay [5], 5.18 z-score; in assay [6], 5.38 z-score.
